In PubChem BioAssay AID504770 (ICCB-Longwood Screening Facility, Harvard Medical School, 2011):
Where “and” joins values, the source holds several entries; their conditions need not be identical. Equal entries are not always repeated. The whole screen tested about 130,000 compounds, of which about 350 (0.27%) were called active. The entries come from a sample that favours actives as a whole. Unmarked numbers belong to inactive results. No stated cut-off is given here; in the data, active means z-score below about -2 (passing the limit was not always enough); inactive means the rest.

Test: PubChem AID 504770
Conditions: E. coli YBA685 rctB-dependent plasmid, OD600 growth, 3 h; active compounds read low

| Structure (SMILES) | z-score |
| --- | --- |
| C[N+]1(CC(O)COc2ccccc2F)CCOCC1 (stereo not given) | 0.45 |
| CCOc1ncccc1C(=O)Nc1ccc2c(c1)OCCO2 | -0.25 |
| Cc1cc(/C=C2\C(=O)NC(=S)N(c3ccccc3F)C2=O)c(C)n1-c1ccc(Cl)c(C(=O)O)c1 | -0.8 |
| O=C1C(=O)N(CCO)C(c2ccccc2)/C1=C(/O)c1ccccc1 (stereo not given) | -0.3 |
| O=C(NC1CCCC1)c1cc(-c2ccccc2)on1 | 0.55 |
| CC(C(=O)O)C(C(=O)O)C(C)c1ccccc1 (stereo not given) | -0.7 |
| CCOc1ccc(N=C2CSC(=O)N2)cc1 | -0.95 |
| COc1ccc2oc(=O)c(C(=O)NC(C)(C)C)cc2c1 | -0.45 |
| O=C(CCc1ccccc1)Nc1nnc(SCC(=O)N2CCCCCC2)s1 | -0.2 |
| CCOC(=O)/C(=C(/C)N1CCCC1)P(=S)(N1CCOCC1)N1CCOCC1 | -1.8 |
| O=C(CSc1ccccn1)Nc1cc(C(F)(F)F)cc(C(F)(F)F)c1 | -0.4 |
| O=C(NCCN1CCOCC1)C1CCN(C(=O)c2cc3sccc3n2Cc2ccc(F)cc2)CC1 | -0.45 |
| CC(N)C(=O)Nc1ccc2c(c1)Cc1ccccc1-2 (stereo not given) | -1.1 |
| O=C(CCSc1nc(-c2ccco2)cc(C(F)(F)F)n1)N1CCCC1 | 0.85 |
| NS(=O)(=O)c1cc(OCC(F)(F)F)ccc1OCC(F)(F)F | -0.85 |
| CCOC(=O)N1CCN(c2nc(-c3ccccc3)no2)CC1 | 0 |
| OCc1nc(-c2ccccc2)cs1 | -0.45 |
| Cc1ccc(C(=O)C(C)Sc2nnc3ccccn23)cc1 (stereo not given) | -0.05 |
| Cc1c(CCN)sc2nc(-c3ccc(Cl)cc3)nn12 | 0.25 |
| CCOc1ccc(/C=c2/sc3nnc(-c4ccccc4C)n3c2=O)cc1 | -0.2 |
| CCn1c(SCC(=O)Nc2ccc3c(c2)OCCCO3)nc2cc(S(N)(=O)=O)ccc21 | 2.15 |
| N#CC(c1ccc(F)cc1)N1CCOCC1 (stereo not given) | -1.05 |

| Structure (SMILES) | z-score |
| --- | --- |
| N#CC1=CN(Cc2ccccc2)C=C(/C=N/Nc2ccc(F)cc2)C1 | -0.9 |
| Cc1cnc(NC(=O)CSc2nc3sc4c(c3c(=O)n2C)CCCC4)s1 | -1.2 |
| N#Cc1c(C(F)(F)F)cc(=O)[nH]c1S | -0.6 |
| CC1(C)COC(Nc2ccc(Cl)c(Cl)c2)=N1 | -0.6 |
| Cc1oc2cc(O)ccc2c(=O)c1-c1nc2ccccc2[nH]1 | -0.6 |
| COCCn1c(C)cc(C(=O)COC(=O)Cn2c(C)csc2=O)c1C | -0.2 |
| Cc1ccc(NC(=O)Cn2cc3c(n2)CCC(C)C3)c(Cl)c1 (stereo not given) | -0.6 |
| O=c1c(/C=N/O)coc2ccc(Cl)cc12 | -3.05 (active) |
| COc1ccc(C(=O)Nc2ccc(-n3nncc3-c3ccccc3)cc2)cc1 | -0.9 |
| O=C1c2ccc(-c3nc4ccc(Cl)cc4c(=O)o3)cc2C(=O)N1CC1CCCO1 (stereo not given) | -0.25 |
| CCc1n[nH]c(=O)c2cc3sccc3n12 | -0.2 |
| COc1ccc(-c2ocnc2C(=O)O)cc1 | -0.1 |
| O=C1NC(=Nc2ccc(O)cc2)S/C1=C\c1ccc(C(=O)O)cc1 | -0.6 |
| CCCc1cc(=O)oc2c1c(C)nn2C | 0.15 |
| C/C=C/C(=O)Nc1ccc(N2CCN(c3ccc(C(F)(F)F)cn3)CC2)nc1 | 0.05 |
| NC(=O)CSc1ccccc1NC(=O)c1cc(-c2cccs2)nn1-c1ccccc1 | 3.15 |
| CC(C)c1c(O)c2ccccc2[nH]c1=O | -0.4 |
| Cc1ccc2oc(-c3ccccc3C)nc2c1 | 1.9 |
| COc1cc(/C=C2/C(=O)Nc3cc(Cl)ccc32)cc(OC)c1O | 0.9 |
| COc1ccc(NC(=O)C(=S)N2CCCCC2)cc1 | -0.45 |
| Cc1nc(S(=O)(=O)NCc2ccc(-c3cccs3)cc2)cn1C | -0.2 |
| COc1ccc(C2C(C#N)(C#N)C2(C#N)C#N)cc1 | 0.05 |

| Structure (SMILES) | z-score |
| --- | --- |
| O=C(OCN1C(=O)c2ccccc2C1=O)c1ccccc1O | 0.65 |
| COC(=O)N/N=C/c1c[n+]([O-])c2ccccc2[n+]1[O-] | -3.7 (active) |
| COc1ccc(CNC(=O)COc2ncnc3ccccc23)cc1 | 0.2 |
| CCc1cccc(NS(=O)(=O)c2cc(Br)cc3c2N(C(=O)C2CC2)CC3)c1 | -2.9 (active) |
| CC(CC(=O)OCc1ncc(-c2ccccc2)o1)c1ccccc1 (stereo not given) | 0.65 |
| CCCCSc1nnc2c(=O)[nH]c(=O)[nH]c2n1 | -1.6 |
| Cn1[nH]c2nc3[nH]n(C)c(=O)c3c(-c3ccccc3)c2c1=O | 0.65 |
| CCc1ccc(C(=O)CCC(=O)O)s1 | -3.1 (active) |
| COc1ccc(-c2nc3cc(N=Cc4cccc(OC)c4O)ccc3o2)cc1 | 0.1 |
| COc1cc(OC)c(C(=O)OCC(=O)N(C)C2CCCCC2)cc1OC | 0.65 |
| CCCCn1c2ccccc2c2n[nH]c(=S)nc21 | -0.4 and 1.45 |
| CCN(CC)S(=O)(=O)c1ccc(C(=O)NCCn2c(C)cc3ccccc32)cc1 | 0.65 |
| CCCCn1c2ccccc2c2nc3ccccc3nc21 | 0.05 |
| N#CC(C#N)=Cc1ccc(-c2cccc(C(=O)O)c2)o1 | 1.85 |
| COc1ccc(/C=N/NC(=O)c2ccccc2)cc1OC | 0.85 |
| O=C(Nc1ccc(F)cc1)n1ncc2cc(Cl)ccc21 | 1.1 |
| O=C(CSC1=NC2(CCCC2)Nc2ccccc21)Nc1ccc2c(c1)OCCO2 | 0 |
| CC(=O)Nc1ccc(C(=O)N(C)Cc2cccc(F)c2)cc1 | 1.3 |
| COc1ccc(NC(=O)c2cc(F)cc3c2OCOC3)cc1 | 1.45 |
| O=C(CSC1=NCCS1)Nc1cc(C(F)(F)F)ccc1Cl | -0.55 |
| CC1(C)CC(=O)c2c(SCCO)sc(C#N)c2C1 | -0.35 |
